# Assay results: PubChem BioAssay
# Where “and” joins values, the source holds several entries; their conditions need not be identical. Equal entries are not always repeated. Records with an inconclusive call do not appear. Calls of active or inactive are those of the source. Unless noted, how the calls were made is not given here.
# Columns and labels:
# [1] = modulation of C. elegans fzo-1 (AID 1259413);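 further: fzo-1 mutant C. elegans worms in liquid wells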; details: C. elegans fzo-1 modulator screen, mean read-out; stronger effect = higher value
# [2] = SU-DIPG-VI glioma cell viability, MIPE4.0 library, CellTiter-Glo luminescence, qHTS (AID 1347066; cut-off not given, nearly all actives have AC50 up to about 30 µM;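 further: cells exposed to compound for 48 hours before readout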); details: CellTiter-Glo ATP luminescence
# F380Y/beta1 = assay: modulators of BK channel variants, profiling panel, selectivity assay, cell-based, U2OS BacMam, thallium flux, beta subunits (AID 1259406;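 active means thallium flux through the channel raised or lowered by more than 3 SD from vehicle-only wells, actives on both sides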;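 further: initial slope of Thallos dye fluorescence rise after thallium is added; log ratio against the mean of 0.3% DMSO vehicle wells on the same plate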); details: at 30 µM
# F380Y/beta4 = assay: as above; details: at 30 µM
# R275C/beta4 = assay: as above; details: at 30 µM
# R275C/Slo1WT/beta2 = assay: as above; details: at 30 µM
# [3] = circadian clock period modulators, cell-based, LOPAC library, luminescence reporter (AID 2774); details: circadian reporter cells, at 7 µM, actives lie on both sides;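 further: values are relative to mean of DMSO wells on each plate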
# [4] = tested on: Aerobactin synthetase IucA (Klebsiella pneumoniae); assay: IucA aerobactin synthetase inhibitors, biochemical, Tocris library, absorbance (AID 1345561); details: purified IucA enzyme assay, absorbance (OD) read-out; stronger effect = lower value;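 tested at 8 µM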;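 further: 100% = enzyme without compound and 0% = no enzyme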
# [5] = phospholipid biosynthesis inhibitors in animal cells, primary screen, cell-based, LOPAC library, screen 4 (AID 1347384); details: phospholipid biosynthesis inhibition screen, at 10 µM
# [6] = polyglutamine-triggered caspase-3 activation inhibitors, cell-based (AID 1583); details: polyglutamine-induced caspase-3 activation, cell assay; stronger effect = higher value;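 tested at 10 µM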
# [7] = suppressors of polyQ aggregation in yeast, 75Q-TubU reporter (AID 1593); details: Yeast 75Q polyglutamine aggregation reporter
# [8] = inhibitors of mitochondrial cytochrome c release, biochemical, purified mitochondria (AID 1603); details: stronger effect = lower value;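 further: mouse liver mitochondria challenged with calcium chloride; signal normalized to the plate average as 100%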
# [9] = modifiers of HSF1 nuclear foci, imaging, Selleck Cancer Library (AID 1347162; in the data active means plate-normalised HSF1 focus index below about 0.46); details: human cells, at 10 µM; SSMD: measured here: HSF1 foci SSMD mean; cell count: measured here: cell number; plate-normalised HSF1 focus index: stronger effect = lower value
compound,measurement,setting,value
CC(=O)O[C@]1(C(C)=O)CC[C@H]2[C@@H]3C[C@H](C)C4=CC(=O)CC[C@]4(C)[C@H]3CC[C@@]21C,mean signal,[1],251 (inactive)
same,outcome,[2],inactive
same,log fold change Tl+ flux,F380Y/beta1,0.0192 (inactive)
same,log fold change Tl+ flux,F380Y/beta4,-0.000109 (inactive)
same,log fold change Tl+ flux,R275C/beta4,0.0252 (inactive)
same,log fold change Tl+ flux,R275C/Slo1WT/beta2,0.0102 (inactive)
CC[C@H](C)C(=O)O[C@H]1CCC=C2C=C[C@H](C)[C@H](CC[C@@H]3C[C@@H](O)CC(=O)O3)[C@H]21,period change,[3],0.035 h (inactive)
same,mean signal,[1],242 (inactive)
same,remaining activity,[4],123% (inactive)
same,outcome,[5],inactive
CCCCC(=O)O[C@H]1CC[C@H]2[C@@H]3CCc4cc(O)ccc4[C@H]3CC[C@]12C,log fold change Tl+ flux,F380Y/beta1,-0.0484 (inactive)
same,log fold change Tl+ flux,F380Y/beta4,0.00293 (inactive)
same,log fold change Tl+ flux,R275C/beta4,-0.0402 (inactive)
same,log fold change Tl+ flux,R275C/Slo1WT/beta2,0.00597 (inactive)
CN(C)CCC(c1ccc(Cl)cc1)c1ccccn1 (stereo not given),inhibition,[6],-45.4%
same,score,[7],1.36
same,cytochrome c release ratio,[8],0.61
same,period change,[3],-0.5 h (inactive)
same,mean signal,[1],225 (inactive)
same,outcome,[5],inactive
same,log fold change Tl+ flux,F380Y/beta1,-0.0189 (inactive)
same,log fold change Tl+ flux,F380Y/beta4,0.0511 (inactive)
same,log fold change Tl+ flux,R275C/beta4,0.0326 (inactive)
same,log fold change Tl+ flux,R275C/Slo1WT/beta2,0.0403 (inactive)
CCCC1O[C@@H]2C[C@H]3[C@@H]4CCC5=CC(=O)C=C[C@]5(C)[C@H]4[C@@H](O)C[C@]3(C)[C@]2(C(=O)CO)O1 (stereo not given in full),period change,[3],-0.26 h (inactive)
same,remaining activity,[4],98.4% (inactive) and 108% (inactive)
same,outcome,[5],inactive
same,log fold change Tl+ flux,F380Y/beta1,0.126 (active)
same,log fold change Tl+ flux,F380Y/beta4,0.0417 (inactive)
same,log fold change Tl+ flux,R275C/beta4,0.1 (inactive)
same,log fold change Tl+ flux,R275C/Slo1WT/beta2,-0.0145 (inactive)
Nc1ccn([C@@H]2O[C@H](CO)[C@@H](O)C2O)c(=O)n1 (stereo not given in full),mean signal,[1],259 (inactive)
same,SSMD,[9],-7.27
same,cell count,[9],7440
same,plate-normalised HSF1 focus index,[9],0.739 (inactive)
same,outcome,[5],inactive
CN=C(N)NCCC[C@H](N)C(=O)O,period change,[3],-0.035 h (inactive)
same,mean signal,[1],269 (inactive)
same,outcome,[5],inactive
Cn1cc[nH]c1=S,inhibition,[6],14.9%
same,score,[7],1.43
same,cytochrome c release ratio,[8],1.1
same,mean signal,[1],225 (inactive)
same,log fold change Tl+ flux,F380Y/beta1,-0.0456 (inactive)
same,log fold change Tl+ flux,F380Y/beta4,0.0112 (inactive)
same,log fold change Tl+ flux,R275C/beta4,0.0185 (inactive)
same,log fold change Tl+ flux,R275C/Slo1WT/beta2,0.019 (inactive)
COc1cc(CNC(=O)CCCC/C=C/C(C)C)ccc1O,inhibition,[6],-19.2%
same,score,[7],0.57
same,cytochrome c release ratio,[8],1.29
same,remaining activity,[4],122% (inactive)
same,outcome,[2],inactive
CC/C(=C(\c1ccccc1)c1ccc(OCCN(C)C)cc1)c1ccccc1,inhibition,[6],22.9%
same,score,[7],-1.76
same,cytochrome c release ratio,[8],2.67
same,period change,[3],0.115 h (inactive)
same,remaining activity,[4],79.2% (inactive)
same,AC50,[2],23.5 µM (active)
same,SSMD,[9],-8.19
same,cell count,[9],3320
same,plate-normalised HSF1 focus index,[9],0.591 (inactive)
same,outcome,[5],inactive
NCCc1cnc[nH]1,inhibition,[6],-28.4%
same,score,[7],1.16
same,cytochrome c release ratio,[8],0.91
same,period change,[3],0.14 h (inactive)
same,remaining activity,[4],107% (inactive)
same,outcome,[2],inactive
same,outcome,[5],inactive
CCCCCCCCCCCC1=C(O)C(=O)C=C(O)C1=O,remaining activity,[4],99.6% (inactive)
O=c1cc(-c2ccc(O)cc2)oc2cc(O)cc(O)c12,inhibition,[6],0.12%
same,score,[7],1.67
same,cytochrome c release ratio,[8],3.46
same,period change,[3],0.02 h (inactive)
same,remaining activity,[4],107% (inactive)
same,outcome,[5],inactive
CN1C[C@H](C(=O)N[C@]2(C)O[C@@]3(O)[C@@H]4CCCN4C(=O)[C@H](Cc4ccccc4)N3C2=O)C[C@@H]2c3cccc4[nH]cc(c34)C[C@H]21,inhibition,[6],-12.1%
same,score,[7],1.21
same,cytochrome c release ratio,[8],1.48
same,period change,[3],0.225 h (inactive)
same,remaining activity,[4],86.1% (inactive)
same,outcome,[5],inactive
O=C(O)c1cccnc1C(=O)O,inhibition,[6],-5.39%
same,score,[7],1.95
same,cytochrome c release ratio,[8],1.17
same,period change,[3],-0.235 h (inactive)
same,remaining activity,[4],95.4% (inactive)
same,outcome,[5],inactive
CCCCOc1cc(CC2CNC(=O)N2)ccc1OC (stereo not given),period change,[3],0.115 h (inactive)
same,remaining activity,[4],104% (inactive)
same,outcome,[5],inactive
COc1c(C)c2c(c(O)c1C/C=C(\C)CCC(=O)O)C(=O)OC2,inhibition,[6],-14.6%
same,score,[7],0.55
same,cytochrome c release ratio,[8],1.22
same,remaining activity,[4],113% (inactive)
same,outcome,[2],inactive
same,SSMD,[9],-0.56
same,cell count,[9],7660
same,plate-normalised HSF1 focus index,[9],0.964 (inactive)
O=c1cc(-c2ccccc2)oc2cc(O)c(O)c(O)c12,remaining activity,[4],119% (inactive)
CN(C)CCN(Cc1cccs1)c1ccccn1,inhibition,[6],23.7%
same,score,[7],1.21
same,cytochrome c release ratio,[8],0.66
same,period change,[3],0.21 h (inactive)
same,outcome,[5],inactive
